# According to the supplement of paper PMC7724964:
# T1: CD2BP2 256-341 GYF (domain begin residue: 256, domain end residue: 341), O95400
# T1 chain: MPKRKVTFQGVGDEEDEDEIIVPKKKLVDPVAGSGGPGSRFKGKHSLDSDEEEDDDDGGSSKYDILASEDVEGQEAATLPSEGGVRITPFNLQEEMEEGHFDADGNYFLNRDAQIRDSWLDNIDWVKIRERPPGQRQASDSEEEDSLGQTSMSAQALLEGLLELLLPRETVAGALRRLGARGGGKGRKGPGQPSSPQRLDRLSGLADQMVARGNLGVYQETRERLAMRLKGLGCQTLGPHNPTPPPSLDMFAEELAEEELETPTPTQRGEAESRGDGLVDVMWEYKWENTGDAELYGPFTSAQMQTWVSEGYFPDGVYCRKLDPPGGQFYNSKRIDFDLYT
# T2: CLTC 1-363 Clathrin_propel+Clathrin-link (domain begin residue: 1, domain end residue: 363), Q00610
# T2 chain: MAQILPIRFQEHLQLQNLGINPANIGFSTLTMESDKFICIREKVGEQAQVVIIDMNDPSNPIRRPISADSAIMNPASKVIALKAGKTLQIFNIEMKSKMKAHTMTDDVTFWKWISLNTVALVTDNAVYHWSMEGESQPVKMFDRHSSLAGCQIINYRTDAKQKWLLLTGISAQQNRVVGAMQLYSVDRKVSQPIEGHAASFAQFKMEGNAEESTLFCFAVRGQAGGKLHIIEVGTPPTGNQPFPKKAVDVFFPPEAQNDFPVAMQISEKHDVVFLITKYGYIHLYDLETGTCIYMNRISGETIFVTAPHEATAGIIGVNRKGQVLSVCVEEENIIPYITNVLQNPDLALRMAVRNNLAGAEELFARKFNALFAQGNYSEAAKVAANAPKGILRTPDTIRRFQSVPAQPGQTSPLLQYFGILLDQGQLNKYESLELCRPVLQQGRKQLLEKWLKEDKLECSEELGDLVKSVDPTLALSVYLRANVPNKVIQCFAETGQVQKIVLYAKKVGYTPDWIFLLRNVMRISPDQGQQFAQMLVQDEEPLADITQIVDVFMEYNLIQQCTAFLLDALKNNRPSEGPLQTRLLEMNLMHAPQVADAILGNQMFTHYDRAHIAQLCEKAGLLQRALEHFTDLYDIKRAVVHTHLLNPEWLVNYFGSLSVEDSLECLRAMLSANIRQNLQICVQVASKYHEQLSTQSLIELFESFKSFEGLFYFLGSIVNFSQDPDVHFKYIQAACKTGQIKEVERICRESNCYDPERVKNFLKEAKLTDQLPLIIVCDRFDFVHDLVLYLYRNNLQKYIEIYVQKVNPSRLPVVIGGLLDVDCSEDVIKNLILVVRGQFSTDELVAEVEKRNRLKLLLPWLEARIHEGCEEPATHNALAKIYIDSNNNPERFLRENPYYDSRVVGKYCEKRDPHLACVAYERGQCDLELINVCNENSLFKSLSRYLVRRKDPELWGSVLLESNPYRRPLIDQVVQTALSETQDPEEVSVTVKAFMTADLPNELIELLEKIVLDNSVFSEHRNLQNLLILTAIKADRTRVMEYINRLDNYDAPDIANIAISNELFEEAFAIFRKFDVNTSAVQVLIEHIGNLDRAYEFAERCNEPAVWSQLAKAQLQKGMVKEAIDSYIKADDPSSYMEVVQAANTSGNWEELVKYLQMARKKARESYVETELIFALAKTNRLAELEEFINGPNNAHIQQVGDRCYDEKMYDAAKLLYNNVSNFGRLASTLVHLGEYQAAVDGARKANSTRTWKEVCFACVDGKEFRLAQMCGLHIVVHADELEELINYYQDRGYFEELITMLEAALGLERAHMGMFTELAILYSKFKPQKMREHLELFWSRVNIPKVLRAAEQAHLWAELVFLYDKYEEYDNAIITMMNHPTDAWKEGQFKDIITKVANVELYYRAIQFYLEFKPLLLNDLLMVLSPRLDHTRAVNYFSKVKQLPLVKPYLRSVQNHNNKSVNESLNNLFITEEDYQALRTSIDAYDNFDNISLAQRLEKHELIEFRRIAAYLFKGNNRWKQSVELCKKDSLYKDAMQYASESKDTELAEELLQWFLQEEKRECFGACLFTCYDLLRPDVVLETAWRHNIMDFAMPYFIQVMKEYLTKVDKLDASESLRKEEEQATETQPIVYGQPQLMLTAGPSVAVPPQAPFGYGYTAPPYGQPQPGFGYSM
# T3: CTDSP2 90-271 NIF (domain begin residue: 90, domain end residue: 271), O14595
# T3 chain: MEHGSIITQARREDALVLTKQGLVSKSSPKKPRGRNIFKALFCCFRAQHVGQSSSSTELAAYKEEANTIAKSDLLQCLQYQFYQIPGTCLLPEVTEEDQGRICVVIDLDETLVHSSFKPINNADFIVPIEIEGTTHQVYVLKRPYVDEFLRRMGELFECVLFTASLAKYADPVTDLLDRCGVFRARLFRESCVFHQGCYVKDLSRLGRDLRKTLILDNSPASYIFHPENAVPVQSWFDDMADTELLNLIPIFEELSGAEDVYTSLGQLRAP
# What was measured:
# Assay in all cases: phage ELISA signal ratio (GST-PRM binding over GST background); higher = stronger binding of peptide-phage to the PRM
# [1] = target: T1, CD2BP2 256-341 GYF (domain begin …
# Experimental: (§1)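 Phage-displayed random hexadecapeptides (Cys-free, flanked by invariant Gly linkers, fused to the M13 P8 major coat protein) were selected over 5 rounds against GST-fused human PRM domains. Individual clones from rounds 4-5 were tested by phage ELISA, and positive clones binding the target but not GST were sequenced. Values are the ELISA signal ratio of target over background (GST); the background signal is given separately.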
# [2] = target: DEPDC6 20-129 DEP (domain begin residue: 20, domain end residue: 129)
# Experimental: as §1
# [3] = target: T2, CLTC 1-363 …
# Experimental: as §1
# [4] = target: T3, CTDSP2 90-271 NIF (domain begin …
# Experimental: as §1
# [5] = target: CKS1B 1-79 CKS (domain begin residue: 1, domain end residue: 79), P61024
# Experimental: as §1
# [6] = target: CBX5 109-173 Chromo_shadow (domain begin residue: 109, domain end residue: 173), P45973
# Experimental: as §1
# [7] = target: DEPDC6 132-222 DEP (domain begin residue: 132, domain end residue: 222)
# Experimental: as §1
# [8] = target: DCTN1 26-97 CAP_GLY (domain begin residue: 26, domain end residue: 97), Q14203
# Experimental: as §1
# Sequence of CKS1B 1-79 CKS (domain begin residue: 1, domain end residue: 79), P61024 (P61024 whole entry): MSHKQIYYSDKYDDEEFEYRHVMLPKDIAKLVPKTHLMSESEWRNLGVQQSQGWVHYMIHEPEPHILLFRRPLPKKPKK
# Sequence of CBX5 109-173 Chromo_shadow (domain begin residue: 109, domain end residue: 173), P45973 (P45973 whole entry): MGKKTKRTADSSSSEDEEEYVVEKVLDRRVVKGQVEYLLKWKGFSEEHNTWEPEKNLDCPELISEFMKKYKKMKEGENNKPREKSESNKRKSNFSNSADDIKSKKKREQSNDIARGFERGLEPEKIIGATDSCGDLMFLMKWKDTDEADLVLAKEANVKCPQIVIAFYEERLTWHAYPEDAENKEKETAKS
# Sequence of DCTN1 26-97 CAP_GLY (domain begin residue: 26, domain end residue: 97), Q14203 (Q14203 whole entry): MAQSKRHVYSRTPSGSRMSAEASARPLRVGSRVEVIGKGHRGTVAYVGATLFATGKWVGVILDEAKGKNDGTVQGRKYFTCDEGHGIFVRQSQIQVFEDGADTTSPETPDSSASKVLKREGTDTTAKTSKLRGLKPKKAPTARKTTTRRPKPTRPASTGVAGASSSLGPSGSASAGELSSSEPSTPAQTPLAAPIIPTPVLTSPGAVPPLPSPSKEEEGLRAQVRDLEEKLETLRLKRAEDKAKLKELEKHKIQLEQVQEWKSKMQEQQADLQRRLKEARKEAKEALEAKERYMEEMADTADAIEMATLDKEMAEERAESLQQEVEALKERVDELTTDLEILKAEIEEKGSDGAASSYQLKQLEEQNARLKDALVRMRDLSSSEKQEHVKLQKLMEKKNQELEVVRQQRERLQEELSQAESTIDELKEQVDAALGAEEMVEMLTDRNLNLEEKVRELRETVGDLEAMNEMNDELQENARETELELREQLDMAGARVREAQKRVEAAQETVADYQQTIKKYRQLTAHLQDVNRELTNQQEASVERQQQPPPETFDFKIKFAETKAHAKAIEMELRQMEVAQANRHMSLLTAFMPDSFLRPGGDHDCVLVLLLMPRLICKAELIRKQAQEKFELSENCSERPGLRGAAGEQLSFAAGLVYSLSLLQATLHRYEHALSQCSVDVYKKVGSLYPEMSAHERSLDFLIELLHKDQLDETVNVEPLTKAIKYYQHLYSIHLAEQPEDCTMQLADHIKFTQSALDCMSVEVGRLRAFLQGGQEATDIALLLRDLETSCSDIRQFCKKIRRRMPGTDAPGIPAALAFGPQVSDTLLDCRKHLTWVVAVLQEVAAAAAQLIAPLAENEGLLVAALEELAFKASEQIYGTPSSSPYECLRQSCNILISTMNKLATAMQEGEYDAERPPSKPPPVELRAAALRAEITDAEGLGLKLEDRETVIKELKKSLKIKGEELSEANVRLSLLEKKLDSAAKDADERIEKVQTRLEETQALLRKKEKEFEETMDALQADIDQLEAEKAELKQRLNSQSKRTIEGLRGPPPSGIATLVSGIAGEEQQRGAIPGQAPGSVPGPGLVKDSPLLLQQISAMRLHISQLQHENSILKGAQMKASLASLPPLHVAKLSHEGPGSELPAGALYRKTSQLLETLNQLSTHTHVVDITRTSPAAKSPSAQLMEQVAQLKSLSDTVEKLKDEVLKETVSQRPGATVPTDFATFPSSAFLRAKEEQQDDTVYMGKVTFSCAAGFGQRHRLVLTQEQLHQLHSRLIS
binder,measurement,setting,value
MEEPPGYRLNMYAMSY,phage ELISA signal ratio,[1],17.5
EDPTLKVGHPPGWSFK,phage ELISA signal ratio,[1],17.6
MPVWWEDWYWDWKSMH,phage ELISA signal ratio,[2],6.24
GHPPGWSEFGWEHLVI,phage ELISA signal ratio,[1],16.2
THSEQWFETLMWNFHN,phage ELISA signal ratio,[2],3.26
YTLTIDELEHWLSAGG,phage ELISA signal ratio,[3],31.7
EMLAGNEFRAMMDEYY,phage ELISA signal ratio,[2],7.5
EQVSFMHEWHQRFWQT,phage ELISA signal ratio,[4],9.81
QFDLWMRNVMLDFWAD,phage ELISA signal ratio,[2],11.2
MDSWHYDMIPGEWLRV,phage ELISA signal ratio,[5],34.3
IDYESIFYEGMHWHTL,phage ELISA signal ratio,[5],22.1
QFLPTTWQDYLLYMDQ,phage ELISA signal ratio,[6],3.39
IWWEQLHQDDWQAIWA,phage ELISA signal ratio,[7],15.1
WLDYNDWLEMDHWEYV,phage ELISA signal ratio,[3],23.8
NSMSYMDIVWHSFDTI,phage ELISA signal ratio,[5],19.2
SDGDLIWWDWAYNAEQ,phage ELISA signal ratio,[3],15.9
GMSPLIEWPEEWWWLD,phage ELISA signal ratio,[3],21
DLIWWTDLTEEYGTHV,phage ELISA signal ratio,[3],21.9
GETHLMFSNMMEFYKY,phage ELISA signal ratio,[2],19.9
SQPEQMQWHTYDPYDL,phage ELISA signal ratio,[5],30.4
EVFDLISWDDGMWHSV,phage ELISA signal ratio,[3],28.8
WDGQAWHLSDPYLWEM,phage ELISA signal ratio,[5],17.9
LNWWTYEELQDLEQFT,phage ELISA signal ratio,[5],22.8
EPFMVAWESFMLTHAM,phage ELISA signal ratio,[4],7.49
EVPLWFYNIISEFHET,phage ELISA signal ratio,[2],13.8
TAPPGYGARYMETPYV,phage ELISA signal ratio,[1],16.9
GWEPQWFPSEHLADGN,phage ELISA signal ratio,[5],7.45
QDEWVPWQLWSQWESI,phage ELISA signal ratio,[8],26.4
QQWDPSWYYPQELVKM,phage ELISA signal ratio,[5],20.5
